# Only a selection was taken, and hits are over-represented in it overall.
# KDM5B inh: inhibitors of human KDM5B histone demethylase | Q9UGL1 | Potency, µM (doses to about 57.7 µM), actives largely listed as inhibitors | actives 2.6% (n = 220,000) | KDM5B demethylase, FDH-coupled NADH fluorescence (FDH is formaldehyde dehydrogenase); active = well fitted inhibition curve with a large enough effect; also: 0% is about no effect; nearly all actives have a fitted effect of over 70% in size
#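 qHTS format, multiple compound concentrations. Buffer 50 mM HEPES pH 7.5/0.01% Tween-20; 200 nM KDM5BΔAP final; 10 min compound preincubation; substrate-mix levels 12.5 µM peptide, 25 µM α-KG, 0.25 mM NAD⁺; 30 min RT; ΔRFU.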
# Active calls of the source: *; i = inactive. Potency is read from the fitted curve at half-maximal effect.
SMILES,KDM5B inh
COc1cc(C(=O)Nc2ccc3oc(-c4ccccc4Cl)nc3c2)cc(OC)c1OC,i
CC(=O)Nc1ccc(S(=O)(=O)N2C[C@@H]3C[C@H](C2)c2ccc(-c4ccc5ccccc5c4)c(=O)n2C3)cc1,25µM*
Cc1cnccc1CN(C)C(=O)c1cc(COc2ccc(-n3cncn3)cc2)on1,i
CNC(=O)Nc1ccc(NC(=O)C(c2ccc(Cl)cc2)C(C)C)cc1 (stereo not given),i
CCn1nccc1C(=O)N1CCC2(CC1)NCCc1c2[nH]c2ccc(OC)cc12,i
N#Cc1ccc(OCc2noc(-c3ccsc3)n2)cc1,i
Fc1ccccc1-c1nc(NC2CCCCC2)c2ccccc2n1,i
Cc1nc2cc(F)cc(C(=O)NCC3CCC3)c2nc1C,i
Cc1cccc(NC(=O)C2Cc3ccc(C)cc3S2)c1 (stereo not given),i
CN(CC(=O)NC(=O)NCc1ccccc1)CC(=O)Nc1ccc(Cl)cc1,i
CN1c2cc(C(=O)N3CCOCC3)ccc2OCC1CC(=O)NC(CO)CO (stereo not given),i
CCCOc1ccc(C(=O)N2C[C@H](c3cccc(OC)c3)[C@@H](N)C2)cc1Cl,i
COc1cc(OC)c(-c2nc3ccc(-c4ccc(OC)c(OC)c4OC)cc3o2)cc1OC,i
Cc1cc(-c2cc3c(cn2)CN(Cc2ccc(F)c(F)c2)CCN3)ccn1,i
COc1nccnc1NC1CCN(C(=O)c2ccco2)CC1,25µM*
CC1(C)N=C(c2ccc(Br)cc2)C(=S)N1,i
CN(C)C(=O)CN1CCN(C(C(=O)O)c2c[nH]c3ccc(OCC#N)cc23)CC1 (stereo not given),i
CC(C)c1noc(-c2ccn3c(CNC(=O)c4cccc(N(C)C)c4)nnc3c2)n1,28µM*
CC(=O)C1=C(C)N(C2CCCCC2)C(=O)C1(NC(=O)c1ccc(C(C)(C)C)cc1)C(F)(F)F (stereo not given),i
Fc1cc(Nc2ncc(-c3ccccc3)c3c2OCC3)cc(N2CCOCC2)c1,13µM*
Cc1cccc(-c2nc(Nc3ccc(C(=O)O)cc3)c3ccccc3n2)c1,i
COc1ccc(-c2nnc3ccc(Nc4ccc(Cl)cc4)nn23)cc1,i
COc1cccc(CC(=O)NC2CCN(c3cc(-c4cccs4)[nH]n3)C2)c1 (stereo not given),28µM*
